Rab9 prom act: activators of Rab9 promoter | Huh7 Rab9 promoter-luciferase reporter, luminescence, 24 h | Potency, µM (doses to about 9.22 µM), for the others: top-dose activation, negative = inhibition, hits mostly activators | hit rate 2.8% among 320,000; also: % of control where 0% means no effect; nearly all actives have a fitted effect of over 60% in size
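Stable Rab9-luc Huh7, 1500 cells/well, 2 h settle; cmpd in DMSO, 24 h, 37 °C/5% CO2; luciferase reagent 10 min RT; luminescence.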
ELG1 genotox: genotoxicity induction in ELG1-luciferase HEK293T cells; HEK293T ELG1-luciferase reporter, luminescence, 16 h; Potency, µM (titrated, usually from 46 µM), inactives show top-dose activity change, positive = activation, actives largely listed as activators; hit rate 1.3% among 330,000; also: % of control where 0% means no effect; nearly all actives have a fitted effect of over 60% in size
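Genotoxic stress is detected as increased luminescence from luciferase-tagged ELG1 in HEK293T cells, measured with ONE-Glo after a 16 hr treatment at 37 °C.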
SMN2 splice up: increases expression of the SMN2 splice variant | HEK293 SMN2-luciferase splicing reporter, luminescence, 30-36 h | AID 1458 | hit rate 2.8% among 210,000 | Potency, µM (top dose mostly 46.1 µM), without a hit: top-dose activity change, positive = activation, actives largely listed as activators; also: % of control where 0% means no effect; nearly all actives have a fitted effect of over 55% in size
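qHTS luciferase splicing reporter: luminescence rises when SMN2 exon 7 is included in transfected HEK293 cells. Compound exposure lasted 30-36 h at 37C, with 4.5 mM final sodium butyrate as control, followed by a ONE-Glo read.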
NPC1 promoter act: activators of NPC1 promoter | Potency, µM (doses to about 9.22 µM), for the others: at the highest dose activation, usual class: activators | hit rate 2.4% among 320,000 | Huh7 NPC1 promoter luciferase reporter, 24 h | AID 485313; also: % of control where 0% means no effect; nearly all actives have a fitted effect of over 60% in size
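Readout is luciferase luminescence, reflecting NPC1 promoter activation in stably transfected Huh7 cells after 24 h compound exposure at 37 °C in reduced-serum medium with 10% FBS.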
Luc counter: Kinase-Glo luciferase inhibition (counter-screen); Q27757; Kinase-Glo luciferase, ATP luminescence, 8 min; Potency, µM (doses to about 38.3 µM), for inactives: top-dose activity change, negative = inhibition, usual class: inhibitors; hit rate 0.28% among 200,000; AID 1379; also: % is scaled to controls: 0 for no effect and ±100 for the full control effect; nearly all actives have a fitted effect of over 60% in size
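Compound is pinned into ATP-containing buffer (10 uM ATP, imidazole pH 7.2, 7 mM MgCl2). Kinase-Glo luciferase reagent is then added. Light output is recorded following an 8-min room-temperature incubation.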
FLuc counter: inhibits or activates purified firefly luciferase, miR-21 counter-screen | Potency, µM (highest dose often 57.5 µM), for the others: at the top dose activity change, negative = inhibition, most hits filed as inhibitors | purified FLuc, Km substrates, luminescence inhibition | P08659 | hit rate 6.9% among 360,000 | AID 588342;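 also: plate controls were vehicle for no effect and reference inhibitor for full effect; nearly all actives have a fitted effect of over 55% in size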
Target sequence (P08659 whole entry, looked up): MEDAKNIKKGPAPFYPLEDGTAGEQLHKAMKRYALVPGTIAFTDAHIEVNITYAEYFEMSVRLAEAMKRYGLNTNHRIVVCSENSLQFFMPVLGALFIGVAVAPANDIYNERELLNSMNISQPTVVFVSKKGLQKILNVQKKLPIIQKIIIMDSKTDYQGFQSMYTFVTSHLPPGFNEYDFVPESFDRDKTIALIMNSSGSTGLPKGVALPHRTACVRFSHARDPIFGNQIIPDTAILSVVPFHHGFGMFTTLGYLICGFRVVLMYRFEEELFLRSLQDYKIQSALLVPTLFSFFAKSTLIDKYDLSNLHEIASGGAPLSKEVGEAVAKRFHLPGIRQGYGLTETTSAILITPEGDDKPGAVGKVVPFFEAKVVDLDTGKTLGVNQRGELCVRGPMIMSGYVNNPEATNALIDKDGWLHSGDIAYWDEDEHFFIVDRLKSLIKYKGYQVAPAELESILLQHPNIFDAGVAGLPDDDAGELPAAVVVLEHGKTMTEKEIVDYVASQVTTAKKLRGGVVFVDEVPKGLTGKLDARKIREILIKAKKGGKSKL
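Purified P. pyralis luciferase (10nM final) with 10uM D-luciferin and 10uM ATP (Km levels) in 50mM Tris acetate pH 7.5, 10mM Mg acetate, 0.01% Tween-20, 0.05% BSA; qHTS 6-point titration, ~60 µM downward; luminescence read.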
An asterisk follows results filed as active; ? = inconclusive; . = not tested or not shown; [ ] = remark or other dose. In the library only some 7.5% were active in any assay of this set; here they are far more common. Calls follow the shape of the dose curve; as a rule, active = well fitted curve in the direction sought with a large enough effect; inconclusive = small, poorly fitted or top-dose-only effect, or another doubt; inactive = no such curve, though single readings can be large; an effect the other way counts as inactive or inconclusive. Potency is read from the fitted curve at half-maximal effect.

SMILES	Rab9 prom act	ELG1 genotox	SMN2 splice up	NPC1 promoter act	Luc counter	FLuc counter
Cc1ccc(-c2nnc3ccccc3c2C(=O)Nc2cccc(C(F)(F)F)c2)cc1	.	.	.	.	.	-8%
O=[N+]([O-])c1ccc(O)c(/C=N/Nc2nc3ccccc3[nH]2)c1	-38%	18µM*	-100%	-35%	5%	?
Cc1ccc2nc(NC(=O)/C=C/c3ccc4c(c3)OCO4)sc2c1	0%	?	-59%	4%	-2%	3%
COc1ccccc1OCC(=O)Nc1cccc(-c2nc3ccccc3o2)c1	10%	-2%	6%	2%	-3%	7.6µM*
Cc1nc(N2CCCCC2)c2sc(=S)n(C)c2n1	-11%	21µM*	-116%	-1%	3%	1%
CCOc1ccc(NC(=O)CCS(=O)(=O)c2cc3c4c(c2)CCN4C(=O)CC3)cc1	.	.	.	.	.	3%
Cc1ccccc1C(=O)NNC(=S)NC(=O)c1ccc(Cl)cc1Cl	1%	-3%	10%	0%	1%	2%
COc1ccc(/C(N)=N/OC(=O)C2CCCCC2)cc1	?	8.2µM*	.	2.8µM*	.	8.5µM*
COc1ccc(OC)c2[nH]c(C(=O)N/N=C/c3ccccc3O)cc12	-36%	?	.	-42%	.	?
COc1ccc(C(=O)Oc2ccc3oc(=O)sc3c2)cc1	10%	?	1%	-2%	-3%	11µM*
COc1ccccc1Nc1ncc(-c2cccs2)s1	2.8µM*	?	22µM*	?	-8%	2.7µM*
Oc1ccc(Br)cc1C=Nc1ccc(Cl)cc1	-1%	3%	-39%	2%	1%	?
O=[N+]([O-])c1ccc(-c2cnc3ccccc3n2)cc1	?	?	.	3.2µM*	.	?
Clc1ccccc1Cn1nnc(-c2cccs2)n1	3.5µM*	18µM*	13µM*	3.2µM*	1%	15µM*
CC(Nc1ncnc2c1cnn2-c1cccc(Cl)c1)c1ccccc1 (stereo not drawn)	.	.	.	.	.	24µM*
Cc1cc(/C=C2\Cc3ccccc3C2=O)c(C)n1-c1ccccc1	-1%	1.2µM*	4.5µM*	10%	-17%	0.19µM*
COC(=O)c1ccccc1NC(=O)c1nc(SCc2ccccc2C)ncc1Cl	.	.	-6%	.	.	1%
O=C(OCc1cccc([N+](=O)[O-])c1)c1ccc2ccccc2n1	-3%	3%	12%	-29%	1%	27µM*
O=C(COc1ccc(F)cc1)NCCN1CCCC1	-7%	2%	.	-1%	.	-1%
CS(=O)(=O)c1ccc2nc(NC(=O)c3cc4ccccc4o3)sc2c1	?	1%	21%	?	-5%	2.7µM*
COc1ccc(OC)c(NC(=O)[C@@H]2CCCN2C(=O)c2cccs2)c1	-2%	10%	5.6µM*	-2%	-4%	1%
O=C(N/N=C/C1CC2CCC1C2)C1CC1 (stereo not drawn)	-5%	2%	.	3%	.	0%
Cc1cc(/C=C(\C#N)C(=O)Nc2ccccc2)c(C)n1-c1ccc(C(=O)O)cc1	0%	-4%	.	3%	.	-5%
C/C(=N\NC(=O)C1CC1)c1cccc(NC(=O)c2cccc(Cl)c2)c1	2%	0%	22%	3%	4%	?
O=C(CCCn1nnnc1CN1CCOCC1)N1CCN(c2ccccc2F)CC1	-4%	14%	.	1%	.	4%
SMILES	Rab9 prom act	ELG1 genotox	SMN2 splice up	NPC1 promoter act	Luc counter	FLuc counter
COc1ccc2c(c1)CCc1c(C(=O)N(C)c3ccccc3)noc1-2	?	?	5µM*	?	-1%	13µM*
Cc1ccnc(NC(=O)CCC2CCCCC2)c1	?	8.2µM*	?	?	-2%	11µM*
CN(C)c1ccc(/C=C(\C#N)C(=O)Nc2nc3c(s2)CCN(Cc2ccccc2)C3)cc1	-1%	5%	-18%	-4%	7%	-13%
Cc1cccc(-c2noc(C3CCCCC3)n2)c1	.	.	24%	.	-8%	3µM*
Nc1nn2cc(-c3ccc(Br)cc3)nc2c2ccccc12	2.2µM*	?	.	1.8µM*	.	1.7µM*
CCc1ccn2cc(-c3cc(-c4ccccc4)no3)nc2c1	-36%	?	.	-31%	.	0.067µM*
COc1cccc(C(=O)/C=C/c2ccc(OCC#N)c(OC)c2)c1	-5%	-14%	-19%[1.84 µM]	-1%	-3%	?
N/C(=N\OC(=O)c1ccc(Cl)cc1)c1ccn[nH]1	1.6µM*	2.6µM*	.	1.3µM*	.	3µM*
COc1cc(-c2noc(CN3CCN(c4cccc(Cl)c4)CC3)n2)cc(OC)c1OC	.	.	-3%	.	.	-2%
COc1ccccc1NC(=O)NCC(=O)Nc1ccc(F)c(F)c1	1%	10%	.	0%	-3%	-3%
O=C(O)Cc1sc(Nc2cccc3ccccc23)nc1-c1ccccc1	1%	2%	.	6%	.	24µM*
CCCn1c(C)cc(/C=C(\C#N)C(=O)OCC(=O)NC(=O)NCC)c1C	-7%	3%	6%	0%	18%	12µM*
N#Cc1ccccc1NC(=O)COC(=O)/C=C/c1ccc(S(=O)(=O)N2CCOCC2)cc1	.	0%	.	.	.	.
CCOC(=O)c1c(C)nc(C)c2c(=O)oc3ccccc3c12	23%	-11%	14%	-3%	-2%	17µM*
O=C(c1ccccc1)c1cnc(-c2ccc(Cl)cc2)s1	0.32µM*	2.6µM*	?	0.35µM*	?	0.34µM*
CCC(C)NC(=O)c1ccc2c(=O)n3c(nc2c1)CCCCC3 (stereo not drawn)	.	.	-5%	.	.	-4%
O=C(Nc1ccccc1C(=O)O)c1cccc(NC(=O)c2ccco2)c1	13%	-1%	.	4%	.	15µM*
N/C(Cc1ccc(Cl)cc1Cl)=N\OC(=O)c1ccccc1	2%	0%	-4%	0%	0%	-19%
COc1ccc(-c2cc(C(=O)NCc3ccc(F)cc3)no2)cc1	.	.	-1%	.	.	1%
O=C(O)/C=C/C(=O)Nc1ccc(-n2ccc(C(F)(F)F)n2)cc1	-5%	1%	.	0%	.	-5%
COc1ccc(/C=N/NC(=O)Nc2nonc2N)cc1	25%	?	10µM*	14%	-4%	?
O=C(Nc1ccc2c(c1)nc1n2CCSC1)c1ccco1	0.45µM*	?	-14%	0.32µM*	10µM*	2.7µM*
Cc1ccc2c(c1)C(=O)C(=O)N2Cc1ccc(OCCC(C)C)cc1	.	.	14%	.	.	-3%
O=C(Cn1ncc2c(Cl)cccc21)NCc1cccc(Br)c1	.	.	.	.	.	4.8µM*
CC(C)OC(=O)CSc1nc(Cc2cccs2)nc2ccccc12	2%	-5%	.	-6%	-4%	-2%
